The results in this text go back to ChEMBL document CHEMBL1961873, “Compounds: GSK PKIS; Assays: Nanosyn kinase panel” (2012).

Test [1] deals with Tyrosine-protein kinase ABL1 (Homo sapiens), P00519 [T315I]. As to conditions: at 1 µM.
The subject of test [2] is Tyrosine-protein kinase ABL1 (Homo sapiens), P00519 [Y253F]. The note with it: at 0.1 µM.
The test system is the same in test [3]. The note with it: at 1 µM.
Test [4] has as its target Tyrosine-protein kinase ABL1 (Homo sapiens) (UniProt P00519). The note with it: at 0.1 µM.
For test [5] the target is unchanged. As to conditions: at 1 µM.
For test [6], the target named is ALK tyrosine kinase receptor (Homo sapiens) (UniProt Q9UM73). As to conditions: at 0.1 µM.
ALK tyrosine kinase receptor (Homo sapiens), sequence (Q9UM73 19-1620 limits assumed): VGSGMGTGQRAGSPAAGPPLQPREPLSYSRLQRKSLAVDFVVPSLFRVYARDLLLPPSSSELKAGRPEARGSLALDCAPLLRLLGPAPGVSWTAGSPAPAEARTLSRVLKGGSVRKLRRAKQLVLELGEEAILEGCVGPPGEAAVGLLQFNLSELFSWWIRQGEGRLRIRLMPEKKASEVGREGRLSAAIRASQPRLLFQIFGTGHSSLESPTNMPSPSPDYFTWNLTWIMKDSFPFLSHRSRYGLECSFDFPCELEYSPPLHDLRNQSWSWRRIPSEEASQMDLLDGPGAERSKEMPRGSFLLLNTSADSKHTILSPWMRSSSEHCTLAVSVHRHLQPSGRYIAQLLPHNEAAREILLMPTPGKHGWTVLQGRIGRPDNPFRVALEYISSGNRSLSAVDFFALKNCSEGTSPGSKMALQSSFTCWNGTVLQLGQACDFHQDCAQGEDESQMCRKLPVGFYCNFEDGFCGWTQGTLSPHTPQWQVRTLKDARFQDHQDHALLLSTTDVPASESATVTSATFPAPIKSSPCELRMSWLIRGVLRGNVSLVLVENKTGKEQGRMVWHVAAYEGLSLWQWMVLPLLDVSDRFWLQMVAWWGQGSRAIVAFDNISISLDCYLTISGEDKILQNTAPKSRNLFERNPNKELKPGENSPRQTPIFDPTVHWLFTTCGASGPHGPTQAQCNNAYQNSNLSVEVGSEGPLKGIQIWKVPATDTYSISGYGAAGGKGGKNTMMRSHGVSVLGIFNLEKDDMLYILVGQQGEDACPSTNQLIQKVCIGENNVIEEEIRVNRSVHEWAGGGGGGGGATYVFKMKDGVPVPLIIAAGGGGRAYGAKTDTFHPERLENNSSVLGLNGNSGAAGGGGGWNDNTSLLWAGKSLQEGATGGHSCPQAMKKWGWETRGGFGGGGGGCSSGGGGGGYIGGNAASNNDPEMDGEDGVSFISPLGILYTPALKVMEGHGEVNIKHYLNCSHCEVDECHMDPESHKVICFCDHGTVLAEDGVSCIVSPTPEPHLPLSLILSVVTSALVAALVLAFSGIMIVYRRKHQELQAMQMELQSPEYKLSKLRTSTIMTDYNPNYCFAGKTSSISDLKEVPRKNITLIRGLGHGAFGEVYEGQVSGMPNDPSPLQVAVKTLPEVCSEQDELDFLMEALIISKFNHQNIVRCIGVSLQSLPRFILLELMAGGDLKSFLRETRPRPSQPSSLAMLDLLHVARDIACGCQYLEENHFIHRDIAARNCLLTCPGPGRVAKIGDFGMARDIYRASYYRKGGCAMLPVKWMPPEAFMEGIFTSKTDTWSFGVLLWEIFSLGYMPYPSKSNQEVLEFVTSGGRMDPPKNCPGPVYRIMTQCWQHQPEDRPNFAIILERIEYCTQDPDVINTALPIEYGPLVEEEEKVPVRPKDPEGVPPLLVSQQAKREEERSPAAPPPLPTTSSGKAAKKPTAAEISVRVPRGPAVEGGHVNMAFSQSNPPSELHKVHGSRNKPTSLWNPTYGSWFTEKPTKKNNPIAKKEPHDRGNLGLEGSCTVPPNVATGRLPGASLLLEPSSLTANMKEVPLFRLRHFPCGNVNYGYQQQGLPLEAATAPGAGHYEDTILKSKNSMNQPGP
For test [7] the target is unchanged. As to conditions: at 1 µM.
Test [8] has as its target Tyrosine-protein kinase ABL2 (Homo sapiens) (UniProt P42684). The note with it: at 0.1 µM.
Test [9] shares this target. As to conditions: at 1 µM.
Test [10] concerns the target Tyrosine-protein kinase receptor UFO (Homo sapiens) (UniProt P30530). As to conditions: at 0.1 µM.
The target is the same in test [11]. The note with it: at 1 µM.
The target in test [12] is Tyrosine-protein kinase Blk (Homo sapiens) (UniProt P51451). As to conditions: at 0.1 µM.
Tyrosine-protein kinase Blk (Homo sapiens), sequence (P51451 2-505 limits assumed): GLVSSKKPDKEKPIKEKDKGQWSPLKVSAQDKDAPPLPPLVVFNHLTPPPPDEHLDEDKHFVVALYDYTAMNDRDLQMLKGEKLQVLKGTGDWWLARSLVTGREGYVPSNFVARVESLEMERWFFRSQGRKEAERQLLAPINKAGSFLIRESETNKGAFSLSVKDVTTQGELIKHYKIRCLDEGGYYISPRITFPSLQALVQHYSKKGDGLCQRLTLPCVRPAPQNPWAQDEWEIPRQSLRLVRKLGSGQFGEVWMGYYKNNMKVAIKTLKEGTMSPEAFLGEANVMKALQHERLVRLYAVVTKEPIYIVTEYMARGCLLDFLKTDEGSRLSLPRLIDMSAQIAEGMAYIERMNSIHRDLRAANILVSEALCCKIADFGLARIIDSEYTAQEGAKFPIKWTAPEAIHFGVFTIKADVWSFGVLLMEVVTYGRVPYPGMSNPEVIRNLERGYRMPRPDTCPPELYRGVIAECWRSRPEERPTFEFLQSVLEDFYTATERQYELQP
Test [13] has the same target. The note with it: at 1 µM.
The target in test [14] is T1, Cytoplasmic tyrosine-protein kinase BMX (Homo sapiens) (UniProt P51813).
T1 sequence (whole entry): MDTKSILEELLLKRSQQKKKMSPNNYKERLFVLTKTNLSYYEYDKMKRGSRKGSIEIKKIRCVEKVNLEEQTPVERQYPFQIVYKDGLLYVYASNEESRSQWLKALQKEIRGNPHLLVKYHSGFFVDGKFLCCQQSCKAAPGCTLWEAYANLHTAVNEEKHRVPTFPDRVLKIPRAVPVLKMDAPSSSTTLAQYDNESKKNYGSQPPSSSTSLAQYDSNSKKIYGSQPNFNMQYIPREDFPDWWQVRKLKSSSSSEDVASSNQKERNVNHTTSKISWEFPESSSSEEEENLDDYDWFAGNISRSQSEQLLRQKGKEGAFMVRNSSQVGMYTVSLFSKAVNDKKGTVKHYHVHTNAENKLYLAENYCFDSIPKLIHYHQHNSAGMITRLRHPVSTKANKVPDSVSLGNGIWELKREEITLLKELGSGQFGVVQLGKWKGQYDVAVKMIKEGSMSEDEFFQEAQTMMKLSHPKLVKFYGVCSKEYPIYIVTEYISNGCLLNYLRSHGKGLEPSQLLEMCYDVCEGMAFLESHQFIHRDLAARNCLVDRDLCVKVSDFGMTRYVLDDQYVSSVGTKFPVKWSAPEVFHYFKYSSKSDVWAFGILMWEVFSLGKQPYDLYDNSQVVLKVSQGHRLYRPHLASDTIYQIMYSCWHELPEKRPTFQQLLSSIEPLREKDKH
The note with it: at 0.1 µM.

Test [15] concerns the target T1, Cytoplasmic tyrosine-protein kinase BMX (Homo sapiens). The note with it: at 1 µM.
The target in test [16] is Protein-tyrosine kinase 6 (Homo sapiens) (UniProt Q13882). The note with it: at 0.1 µM.
Protein-tyrosine kinase 6 (Homo sapiens), sequence (Q13882 whole entry, looked up): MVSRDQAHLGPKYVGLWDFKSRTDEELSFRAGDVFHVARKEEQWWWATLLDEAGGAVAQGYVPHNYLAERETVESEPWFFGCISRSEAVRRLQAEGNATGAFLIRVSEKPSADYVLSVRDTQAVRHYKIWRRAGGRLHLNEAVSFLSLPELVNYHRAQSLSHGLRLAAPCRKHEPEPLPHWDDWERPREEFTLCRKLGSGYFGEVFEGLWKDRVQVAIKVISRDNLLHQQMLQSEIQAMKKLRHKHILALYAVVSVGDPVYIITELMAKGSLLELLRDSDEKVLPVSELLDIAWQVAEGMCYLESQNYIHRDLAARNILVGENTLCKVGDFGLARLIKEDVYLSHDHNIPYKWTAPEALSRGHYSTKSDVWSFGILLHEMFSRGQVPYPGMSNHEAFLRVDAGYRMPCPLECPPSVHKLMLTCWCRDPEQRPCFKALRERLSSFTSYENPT
For test [17] the target is unchanged. The note with it: at 1 µM.
Test [18] addresses Tyrosine-protein kinase BTK (Homo sapiens) (UniProt Q06187). As to conditions: at 0.1 µM.
The target is the same in test [19]. The note with it: at 1 µM.
The target of test [20] is Tyrosine-protein kinase CSK (Homo sapiens) (UniProt P41240). The note with it: at 0.1 µM.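 Also: value given is the averaged percent inhibition of CSK kinase activity, from the GSK PKIS kinase inhibitor set screening panel.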
Tyrosine-protein kinase CSK (Homo sapiens), sequence (P41240 2-450 limits assumed): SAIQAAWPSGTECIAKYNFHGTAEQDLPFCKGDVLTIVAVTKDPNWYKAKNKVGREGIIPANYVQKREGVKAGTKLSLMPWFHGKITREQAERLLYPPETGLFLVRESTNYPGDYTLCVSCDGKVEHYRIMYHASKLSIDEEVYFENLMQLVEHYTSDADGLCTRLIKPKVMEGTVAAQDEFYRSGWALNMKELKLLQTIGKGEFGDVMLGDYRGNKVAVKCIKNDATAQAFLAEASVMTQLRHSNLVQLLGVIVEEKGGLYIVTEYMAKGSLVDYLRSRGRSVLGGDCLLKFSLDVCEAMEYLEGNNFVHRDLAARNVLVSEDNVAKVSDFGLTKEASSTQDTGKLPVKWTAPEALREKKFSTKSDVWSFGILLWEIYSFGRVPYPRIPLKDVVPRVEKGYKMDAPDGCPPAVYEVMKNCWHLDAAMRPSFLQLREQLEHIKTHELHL

Tyrosine-protein kinase receptor UFO (Homo sapiens), sequence (P30530 whole entry): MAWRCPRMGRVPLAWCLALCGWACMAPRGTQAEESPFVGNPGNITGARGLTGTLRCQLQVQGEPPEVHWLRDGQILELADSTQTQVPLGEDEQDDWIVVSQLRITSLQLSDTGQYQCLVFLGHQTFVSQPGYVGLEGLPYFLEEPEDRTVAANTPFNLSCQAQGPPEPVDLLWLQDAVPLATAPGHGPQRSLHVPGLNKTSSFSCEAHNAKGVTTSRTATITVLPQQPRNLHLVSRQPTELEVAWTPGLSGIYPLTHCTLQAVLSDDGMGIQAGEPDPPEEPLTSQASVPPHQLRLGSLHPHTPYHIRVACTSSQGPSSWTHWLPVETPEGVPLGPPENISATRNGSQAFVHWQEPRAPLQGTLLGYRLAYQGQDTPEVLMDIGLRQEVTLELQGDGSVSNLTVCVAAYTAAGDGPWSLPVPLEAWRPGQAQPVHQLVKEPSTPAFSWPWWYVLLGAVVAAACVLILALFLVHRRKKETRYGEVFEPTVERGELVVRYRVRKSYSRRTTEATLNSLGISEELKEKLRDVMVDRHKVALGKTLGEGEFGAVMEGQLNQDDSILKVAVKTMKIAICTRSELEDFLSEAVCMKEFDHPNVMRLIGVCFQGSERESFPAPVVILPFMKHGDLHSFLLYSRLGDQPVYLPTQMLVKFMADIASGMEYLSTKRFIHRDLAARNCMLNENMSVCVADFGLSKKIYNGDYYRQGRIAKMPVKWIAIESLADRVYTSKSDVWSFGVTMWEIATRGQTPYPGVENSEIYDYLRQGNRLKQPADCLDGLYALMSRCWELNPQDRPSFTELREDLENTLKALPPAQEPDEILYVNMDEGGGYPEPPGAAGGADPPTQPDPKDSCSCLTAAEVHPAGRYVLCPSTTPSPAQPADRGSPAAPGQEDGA
Tyrosine-protein kinase BTK (Homo sapiens), sequence (Q06187 whole entry): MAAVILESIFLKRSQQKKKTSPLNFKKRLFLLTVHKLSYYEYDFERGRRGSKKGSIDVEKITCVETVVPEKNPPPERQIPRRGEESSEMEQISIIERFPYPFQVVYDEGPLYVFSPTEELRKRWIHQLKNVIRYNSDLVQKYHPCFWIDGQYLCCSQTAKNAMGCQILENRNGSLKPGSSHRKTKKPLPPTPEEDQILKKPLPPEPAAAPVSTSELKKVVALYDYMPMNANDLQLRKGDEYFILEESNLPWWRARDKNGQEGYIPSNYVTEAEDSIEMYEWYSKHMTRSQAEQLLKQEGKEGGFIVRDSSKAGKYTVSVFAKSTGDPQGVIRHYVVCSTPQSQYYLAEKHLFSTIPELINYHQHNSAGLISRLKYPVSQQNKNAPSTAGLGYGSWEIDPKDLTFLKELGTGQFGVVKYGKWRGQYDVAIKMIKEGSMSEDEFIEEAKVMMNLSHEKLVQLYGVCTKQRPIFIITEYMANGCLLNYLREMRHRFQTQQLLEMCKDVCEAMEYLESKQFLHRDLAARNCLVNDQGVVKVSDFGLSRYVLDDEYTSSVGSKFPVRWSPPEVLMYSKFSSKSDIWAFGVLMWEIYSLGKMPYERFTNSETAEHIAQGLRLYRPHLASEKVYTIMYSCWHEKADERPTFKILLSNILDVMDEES

For orientation: inhibition means the drop in the measured response relative to a control, in per cent. For the compound `COc1cc(N2CCN(C(C)C)CC2)ccc1Nc1nc(Nc2ccc(F)cc2C(=O)NC[C@@H](O)CO)c2cc[nH]c2n1`, the inhibition in [1] is 6.94%; in [2] it was 4.03%; in [3], 6.49%; in [4], -1.73%; in test [5], 0.53%; in test [6], 82.6%. The inhibition in test [7] is 69.5%; in [8], -1.39%; in test [9], 1.38%; in test [10] it was -4.74%; in [11], 7.75%; in test [12] it was -1.34%. Further, the inhibition in test [13] was 0.03%; in [14], 3.82%; in test [15], 4.34%; in test [16] it was 4.82%; in [17], 7.68%; in test [18], -2.66%. The inhibition in test [19] is -4.6%; in test [20] it was 5.74%.
`COc1cc2ncn(-c3cc(OCc4ccccc4C(F)(F)F)c(C(C)=O)s3)c2cc1OC`: the inhibition in test [1] was 4.77%; in test [2], 3.33%; in [3], 4.29%; in test [4], 5.34%; in test [5], 10.7%; in [6], 2.65%. Moreover, the inhibition in test [7] was 3.72%; in [8] it was 6.5%; in [9], 10.4%; in [10], -3.01%; in test [11], -1.92%; in [12], 3.79%. The inhibition in test [13] is 4.29%; in test [14], 4.87%; in [15], 2.58%; in [16], -3.46%; in test [17], 3.98%; in test [18] it was 1.17%. Besides, the inhibition is 1.75% in test [19] and 0.53% in test [20].
In the case of `C[C@@H](Oc1cc(-n2cnc3ccc(OCC4CCN(C)CC4)cc32)sc1C(N)=O)c1ccccc1Cl`, the inhibition in test [1] was 9.89%; in test [2], 2.53%; in test [3] it was 11%; in test [4] it was 5.81%; in test [5], 14%; in test [6] it was 8.57%. Further, the inhibition in test [7] was 24.5%; in test [8], 8.53%; in test [9], 12.4%; in [10] it was -5.23%; in test [11], 3.11%; in test [12] it was 2.92%. The inhibition in test [13] turned out to be 10.4%; in test [14], 0.11%; in test [15] it was 2.71%; in [16], 5.93%; in test [17] it was 6.07%; in test [18], 0%. Moreover, the results for the inhibition in test [19] and in [20] were 0.95% and 5.15%, respectively.
For the compound `C[C@@H](Oc1cc(-n2cnc3ccc(OC4CCN(C)CC4)cc32)sc1C(N)=O)c1ccccc1Cl`, the inhibition was 7.51% in test [1]; 3.29% in [2]; 13.1% in test [3]; 0.35% in [4]; 7.3% in [5]; -0.85% in test [6]. Also, the inhibition is 5.48% in test [7]; -1.57% in [8]; 2.18% in [9]; -8.27% in test [10]; -3.62% in [11]; -0.86% in [12]. Also, the inhibition in test [13] was -0.94%; in [14], 4%; in test [15], 6.6%; in [16], 2.72%; in [17], 3.15%; in test [18], -4.65%. Besides, the results for the inhibition in test [19] and in test [20] were -3.35% and 2.4%, respectively.
With `COc1ccc(-c2ccc3c(NC(=O)C4CC4)n[nH]c3n2)cc1`, the inhibition in test [1] was found to be 21.2%; in test [2] it was 2.3%; in test [3], 9.63%; in [4] it was 2.39%; in [5] it was 19.3%; in [6] it was 1.28%. Besides, the inhibition in test [7] was 1.76%; in test [8], 2.81%; in test [9], 8.05%; in test [10], -1.95%; in test [11] it was -2.35%; in test [12], 1.52%. Further, the inhibition in [13] turned out to be 2.8%; in test [14] it was 3.4%; in test [15], 2.59%; in test [16], 0.93%; in test [17] it was 2.88%; in test [18], 0.22%. The inhibition is -0.23% in [19] and 0.42% in test [20].
Consider `CS(=O)(=O)CCNCc1cc(-c2cc3c(Nc4ccc(OCc5cccc(F)c5)c(Cl)c4)ncnc3s2)cs1`, for which the inhibition is 4.55% in test [1]; 2.36% in test [2]; 4.31% in test [3]; 3.45% in test [4]; 6.21% in [5]; 2.96% in test [6]. The inhibition in test [7] was 4.5%; in test [8] it was 2.95%; in test [9] it was 6.38%; in test [10], -7.56%; in test [11] it was -6.81%; in test [12], 2.61%. Also, the inhibition in test [13] is 5.05%; in test [14] it was 3.9%; in [15] it was 7.31%; in test [16], 1.27%; in test [17], 5.98%; in [18] it was -1.08%. In addition, the values for the inhibition in test [19] and in test [20] were 0.76% and 1.58%, respectively.
In the case of `Fc1ccc(-c2ncn(C3CCNCC3)c2-c2ccnc(Oc3ccc(F)c(F)c3)n2)cc1`, the inhibition in test [1] was 1.7%; in test [2], 1.79%; in [3], 2.98%; in test [4] it was -1.26%; in [5], -1.29%; in [6] it was -1%. Moreover, the inhibition in test [7] is 1.5%; in test [8], -1.34%; in [9], 0.3%; in test [11], -4.58%; in test [12] it was -1.88%; in test [13], -2.13%. In addition, the inhibition is 3.36% in [14]; 3.49% in [15]; 2.61% in [16]; 5.39% in test [17]; -4.19% in [18]; -4.23% in test [19]. Besides, the inhibition in [20] turned out to be 2.54%.
